Laboratory results reported in PubChem BioAssay AID463173 (ICCB-Longwood Screening Facility, Harvard Medical School, 2010).
The campaign covered roughly 52,000 compounds. About 4,300 (8.3%) were called active. This excerpt belongs to a sample that is enriched for actives. Unmarked numbers belong to inactive results. No stated cut-off is given here; in the data, active means survival mostly below about 52% (no sharp cut-off); inactive means mostly above about 56%.

system: DeltatarO mutant; assay: growth inhibition of S. aureus wild type versus tarO mutant, primary screen, teichoic acid synthesis inhibitors, RN4220, OD600 (AID 463173); settings: OD600, 18 h, stronger effect = lower value, screened at 18.75 µg/mL (by protocol)

| Structure (SMILES) | survival |
| --- | --- |
| COc1cc2c(cc1OC)C(COc1ccc(C(C)C)cc1)N(C(=O)COc1ccccc1)CC2 (stereo not given) | 101% |
| Cc1ccccc1NC(=O)CCNC(=O)Cn1ccc2ccccc2c1=O | 70% |
| COc1ccc(CCNC(=O)c2cc3sccc3n2Cc2ccc(Cl)cc2)cc1OC | 88% |
| CCOC(=O)c1ccc(NC(=O)CC(C)n2nc(C)cc2C)cc1 (stereo not given) | 124% |
| COc1ccc(NC(=O)C2CCN(S(=O)(=O)c3c(C)noc3/C=C/c3ccc(C)cc3)CC2)cc1Cl | 82% |
| CC1CCC(N2CC(=O)N(C3CCCCC3)C(c3ccc(F)cc3)C2=O)CC1 (stereo not given) | 82% |
| CC1(NS(C)(=O)=O)CC=CC1 | 115% |
| CCOC(=O)c1cnc2ccc(OCC)cc2c1NCCN(C)C | 95% |
| CN1C(=O)CC(=O)N(C)c2cc(S(=O)(=O)N(C)Cc3ccccc3)ccc21 | 3% (active) |
| Cc1ccccc1OCCSc1nc2ccc(NC(=O)c3cccc(F)c3)cc2s1 | 100% |
| COc1ccc(-c2noc(CN(C(=O)Cc3ccc(C)cc3)C(C)C)n2)cc1 | 16% (active) |
| COc1ccc(N2CCN(C(=O)CCc3c(C)nc4cc(-c5ccc(OC)cc5OC)nn4c3C)CC2)cc1 | 104% |
| CCOc1ccc(NC(=O)C2CCCN(c3cnccn3)C2)cc1 (stereo not given) | 86% |
| CCCNC(=O)N1[C@H](c2cccs2)[C@@H](C)C(=O)[C@@H](C)[C@@H]1c1cccs1 | 107% |
| CCOc1cc(C(=O)NCC(c2ccc(N(C)C)cc2)N2CCOCC2)cc(OCC)c1OCC (stereo not given) | 101% |
| Cc1ccc(Cl)cc1NC(=O)Cn1c(=O)oc2cc(S(=O)(=O)N3CCCC3)ccc21 | 81% |
| CCN(CC)CCNC(=O)c1c(C)oc2ncn(C)c(=O)c12 | 91% |
| COc1ccccc1CNC(=O)CSCc1nc(-c2ccc(OC)c(OC)c2)oc1C | 71% |
| O=c1c(S(=O)(=O)c2cccc(Cl)c2)cn(Cc2ccccc2)c2cc(N3CCCCC3)c(F)cc12 | 89% |
| NNC(=O)C(Sc1n[nH]c(=O)[nH]c1=O)c1ccccc1 (stereo not given) | 80% |

| Structure (SMILES) | survival |
| --- | --- |
| Cc1ccc(-c2[nH]c3c(c2-c2c(-n4cccc4)n(C)c(=O)[nH]c2=O)c(=O)[nH]c(=O)n3C)cc1 | 65% |
| O=C(Cn1c(=O)c2cccn2c2ccccc21)Nc1cc(F)ccc1F | 44% |
| Cc1cc(Cl)ccc1NC(=O)CCn1nc(C)c2c(C)n(-c3ccccc3)nc2c1=O | 72% |
| CN(C)S(=O)(=O)c1ccc(S(=O)(=O)N2CCN(C=O)CC2)cc1 | 105% |
| COc1ccc(Nc2nc3ccc(Cl)cc3n3nnnc23)cc1OC | 102% |
| COCC(=O)NCc1nc2cccnc2n1Cc1ccc(F)cc1 | 60% |
| CC(=O)C1=C(c2cccc([N+](=O)[O-])c2)N(C(C)=O)n2c(nnc2-c2ccc(C)cc2)S1 | 89% |
| COc1ccc(Cn2c(SCc3ccc(C(=O)NC4CCCC4)cc3)nc3cccnc32)cc1 | 69% |
| O=C(Nc1ccccc1)C(Cc1ccccc1)N1Cc2ccccc2C1=O (stereo not given) | 77% |
| COc1cccc(CNS(=O)(=O)c2cc(Br)cc3c2N(C(C)=O)C(C)C3)c1 (stereo not given) | 128% |
| Cc1[nH]c2ccccc2c1C(c1ccccc1)c1cccs1 (stereo not given) | 7% (active) |
| Cc1ccc(CCNC(=O)CCCc2nnc3n(C)c(=O)c4sccc4n23)cc1 | 86% |
| Cc1ccc(OCc2nc3ccccc3n2CC(C)C)cc1 | 1% (active) |
| Cc1cccc(Cn2c(SCc3ccc(C(=O)NC4CCCC4)cc3)nc3ccncc32)c1 | 54% (active) |
| CC(C)CCN(Cc1ccco1)C(=O)c1cc2c(s1)-c1ccccc1OC2 | -4% (active) |
| COc1ccc(Cl)cc1NC(=O)Cn1nc(C(F)(F)F)c2c1CCC2 | 72% |
| Cc1ccc(Cl)cc1N1CCN(C(=O)CCCn2c(=O)[nH]c3ccc(Br)cc3c2=O)CC1 | 29% (active) |
| CCOC(=O)C1CCN(c2ncnc3c2nnn3C)CC1 | 37% (active) |
| CS(=O)(=O)c1ncc(Cl)c(C(=O)Nc2c(C(=O)c3ccc(Cl)cc3)oc3ccccc23)n1 | 109% |
| CC(C)C(=O)Nc1nnc2n1CCS2 | 101% |

| Structure (SMILES) | survival |
| --- | --- |
| CCOC(=O)C1CCN(C(=O)c2ccc3c(=O)n4nc(Nc5cc(C)ccc5C)sc4nc3c2)CC1 | 84% |
| Cc1[nH]c2ccccc2c1C1(O)C(=O)N(Cc2ccc(Cl)cc2)c2ccccc21 (stereo not given) | 29% (active) |
| CSc1ncc(C(=O)NCc2cccc(C)c2)c(-c2ccccc2)n1 | 55% |
| Cc1ccc(CC(=O)Nc2c(C(=O)N3CCN(c4ccccc4F)CC3)oc3ccccc23)cc1 | 74% |
| Cc1ccc(C)c(N2CCN(C(=O)c3ccc4[nH]c(C)c(C)c4c3)CC2)c1 | 80% |
| COc1ccc(NC(=O)c2ccco2)cc1NC(=O)c1cc(OC)c(OC)c(OC)c1 | 71% |
| CCc1ccc(CN(Cc2ccco2)C(=O)c2ccccc2Cl)cc1 | 46% (active) |
| CC(NC(=O)Nc1cc(Cl)ccc1Cl)c1c(-n2cccc2)sc2c1CCCC2 (stereo not given) | 72% |
| CCCN1CCc2nc(N3CCN(c4ncccn4)CC3)ncc2C1 | 75% |
| Cc1cccn2c(=O)cc(COc3cccc(NC(=O)c4ccccc4F)c3)nc12 | -5% (active) |
| COc1ccccc1NC(=O)Cn1c(=O)n(CC(=O)NCc2ccccc2Cl)c(=O)c2sccc21 | 172% |
| COc1ccc(NC(=O)Cn2c(=O)oc3cc(S(=O)(=O)N4CCCCC4C)ccc32)cc1 (stereo not given) | 47% (active) |
| Cc1ccc2nc(-c3cc(NC(=O)COc4ccc(C)c(C)c4)ccc3Cl)oc2c1 | 30% (active) |
| CCOc1ccc(NC(=O)CN(c2ccccc2OCC)S(=O)(=O)c2ccccc2)cc1 | 48% |
| Cc1ccc(NC(=O)c2cnc(SCC(=O)Nc3cc(C)on3)n(C)c2=O)cc1 | 88% |
| COc1ccc(NC(=O)CCCn2c(=O)c3cccn3c3cccnc32)cc1Cl | 87% |
| COc1ccc(C)cc1NC(=O)Cn1c(=O)n(Cc2nc(C)no2)c(=O)c2ccccc21 | 79% |
| CCOC(=O)Cc1nnc2c(Nc3cc(C)ccc3C)nc3nonc3n12 | 101% |
| CNC(=O)c1ccc(CSc2nc3cccnc3n2Cc2cccc(F)c2)cc1 | 118% |
| Cc1cccc(-n2nnc(-c3nc(-c4cccs4)no3)c2N)c1 | 87% |
